Bioassay records as filed in PubChem.
FBW7 act – human FBW7 E3 ligase activation, primary screen; Q969H0; AlphaScreen FBW7–phospho-cyclin E peptide binding, activator screen; normalized activity (activation), % at 26.1 µM; actives 0.13% (n = 650,000); AID 1259310; in the data active = normalized activity above about 1.9%;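 also: purified mutant Fbw7 with reduced substrate affinity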
MITF inh – blocks human microphthalmia-associated transcription factor. AlphaScreen MITF homodimerization, bead proximity signal. inhibition, % at 2.6 µM. actives 0.91% (n = 650,000). AID 1259374; in the data active = inhibition above about 50%
TEAD-YAP inh – TEAD-YAP interaction inhibition | HEK-TIYL cells, TEAD-Gal4/YAP UAS-luciferase luminescence | inhibition, % at 9.12 µM | actives 1.4% (n = 640,000) | AID 1259422; in the data active = inhibition above about 32%
GPR151 activ – activators of human GPR151; Q8TDV0; PathHunter beta-arrestin GPR151 cells, luminescence; activation, % at 11.2 µM; actives 1% (n = 650,000); AID 1508602; in the data active = activation above about 4.9%
Target sequence (Q8TDV0 whole entry, looked up): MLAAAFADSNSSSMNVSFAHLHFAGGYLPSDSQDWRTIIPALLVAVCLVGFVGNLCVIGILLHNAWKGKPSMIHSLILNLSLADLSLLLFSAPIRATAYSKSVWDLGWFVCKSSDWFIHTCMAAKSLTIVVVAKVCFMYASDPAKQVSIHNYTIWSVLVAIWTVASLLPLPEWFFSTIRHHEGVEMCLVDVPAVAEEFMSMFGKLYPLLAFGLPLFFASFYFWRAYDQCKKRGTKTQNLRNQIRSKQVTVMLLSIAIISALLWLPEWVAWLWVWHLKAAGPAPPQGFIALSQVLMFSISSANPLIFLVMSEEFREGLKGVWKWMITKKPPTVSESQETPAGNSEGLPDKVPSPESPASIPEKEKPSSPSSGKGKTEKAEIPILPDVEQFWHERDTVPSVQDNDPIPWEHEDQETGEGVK
Each line names hits and unclear results; the compound was inactive in the other large screens. This is a sample that favours compounds with a hit; in the whole collection about 3.5% have one here.

CCN(CC)CCn1c(=N)n(CC(=O)c2ccc(C)cc2)c2ccccc21	FBW7 act 3.3
OCC1CCCN1c1cc(NCCc2ccc(O)cc2)ncn1 (stereo not given)	TEAD-YAP inh 47.9
O=C(Nc1cccnc1)c1cnn2cc(Br)cnc12	none
CN(C(=O)CSc1nnc2c3ccccc3n(Cc3ccccc3)c2n1)c1ccccc1	none
COc1cc(C2C(C#N)=C(N)Oc3c2ccc2ccccc32)ccc1O (stereo not given)	TEAD-YAP inh 57.8
COc1ccc(C2C(C(C)=O)=C(O)C(=O)N2c2nc3ccccc3s2)c(OC)c1 (stereo not given)	TEAD-YAP inh 47
COc1ccccc1NC(=O)Nc1c(SC)nsc1SC	TEAD-YAP inh 37
CCc1ccc(NC2=C(Cl)C(=O)N(c3ccccc3OC)C2=O)cc1	none
Cc1cc(Nc2ccc(N3CCOCC3)cc2)nc(Nc2ccccn2)n1	none
COc1cc(C(=O)N2CCN(Cc3ccc(C(F)(F)F)cc3)CC2)cc(OC)c1OC	none
COc1cc(C(=O)N/N=C/c2ccc(OC)c(OC)c2C(=O)O)cc(OC)c1OC	TEAD-YAP inh 66.8
COc1ccc(C(=O)NNC(=O)C(NC(=O)c2ccccc2NC(=O)c2ccc(OC)cc2)C(C)C)cc1 (stereo not given)	none
CC1(Cc2cccc(F)c2)C(=O)Nc2ccc(-c3cccnc3)cc21 (stereo not given)	TEAD-YAP inh 40
CN1/C(=C/C=C/c2cc(-c3ccc(Cl)cc3)cc(-c3ccc(Cl)cc3)[n+]2C)C(C)(C)c2ccccc21	MITF inh 59, TEAD-YAP inh 94
CCc1ccc(NC(=O)CSC2=C(C#N)C(c3cccs3)C3=C(CCCC3=O)N2)cc1 (stereo not given)	none
COc1cc(/C=C2\NC(=S)NC2=O)ccc1O	none
O=C1CCCC(O)=C1N=Nc1ccc(C(=O)O)cc1	MITF inh 66
COc1ccc(CNC(=O)c2ccccc2Br)cc1	none
CCC(=O)Nc1cc(-c2nc3cc(C(C)C)ccc3o2)ccc1Cl	TEAD-YAP inh 45.7
N#CCOc1ccccc1/C=N/n1nnnc1N	FBW7 act 1.9
CN1CCCN(Cc2ccc(C(F)(F)F)cc2)CC1	none
O=c1c2ccccc2n2c(-c3cccnc3)nnc2n1Cc1ccc(F)cc1	none
CCCCSc1nnc2c(n1)OC(c1cc(Br)ccc1OC)Nc1ccccc1-2 (stereo not given)	none
CC(=NC#N)c1c(C(F)(F)F)[nH]n(-c2nc3ccccc3s2)c1=O	TEAD-YAP inh 42
c1ccc2c(c1)CCN(c1nc3cc4c(cc3s1)OCCO4)C2	TEAD-YAP inh 88.7
CCC(Sc1nc2cc(OC)c(OC)cc2c(=O)n1CCc1ccc(S(N)(=O)=O)cc1)C(=O)NCc1ccc(C)cc1 (stereo not given)	none
CC[C@]1(O)CC2CN(CCc3c([nH]c4ccccc34)[C@@](C(=O)OC)(c3cc4c(cc3OC)N(C)[C@H]3[C@@](O)(C(N)=O)[C@H](O)[C@]5(CC)C=CCN6CC[C@]43[C@@H]65)C2)C1 (stereo not given in full)	TEAD-YAP inh 47
Cc1ccccc1C1C(C#N)=C(N)N(N(C)C)C2=C1C(=O)CC(c1ccccc1)C2 (stereo not given)	TEAD-YAP inh 63.5
O=C(NCCCO)c1ccc2nc(-c3ccco3)c(-c3ccco3)nc2c1	MITF inh 83
Cc1ccc(CSc2nnc(-c3ccncc3)o2)cc1	none
O=C1CCCC/C1=C\Nc1ccccc1NS(=O)(=O)Cc1ccccc1	none
Nc1cccc(-c2nc(N)c3ncn(-c4ccsc4)c3n2)c1	TEAD-YAP inh 54
c1ccc(CNc2nc(Nc3cccnc3)nc3nc[nH]c23)cc1	none
COc1ccc2c(c1)nc(SCC(=O)C(C)(C)C)n2C	none
Cc1cc(C)nc(/N=C(\N)Nc2ccc(Oc3ccccc3)cc2)n1	TEAD-YAP inh 32
Cc1ccccc1-n1c(C)cc(/C=C2/C(=N)N3C=CSC3=NC2=O)c1C	TEAD-YAP inh 97
C/C=C/c1ccc(OCC(O)CNC2CCCCC2)c(OC)c1 (stereo not given)	none
COc1ccc(CC(=O)N2CCC3(CC2)OCc2ccccc2O3)cc1OC	TEAD-YAP inh 55.2
CCc1ccc(N(CC)S(=O)(=O)c2cccc3nsnc23)cc1	none
Cc1cc(O)cc2c1C(=O)/C(=C/c1cccnc1)O2	TEAD-YAP inh 60.8
C=CCOc1c(/C=C2/SC(=S)N(CCC(=O)O)C2=O)cccc1OC	none
Cc1ccc(/C(O)=C2\C(=O)C(=O)N(c3ccc(O)cc3)C2c2ccc(C)cc2)cc1 (stereo not given)	none
COc1cccc(/C=N/NC(=O)COc2ccc3ccccc3c2)c1	none
COCCCNc1nc2nonc2nc1N(C)Cc1ccccn1	none
C=CCNC(=S)N/N=C(\C)c1ccccn1	MITF inh 60, TEAD-YAP inh 89
O=C(CSCc1c(Cl)cccc1Cl)N1CCOCC1	none
C/C(=N\Nc1nc(C)cc(C)n1)c1ccco1	none
O=C(O)C1=C(C(=O)Nc2ccc3c(c2)OCCO3)CCCC1	TEAD-YAP inh 55
CCC(=O)NC(c1ccc(OC)cc1)c1cc([N+](=O)[O-])c2cccnc2c1O (stereo not given)	MITF inh 55.1
Cc1ccc(N2C(=O)CSC2c2cccc(Cl)c2Cl)cc1F (stereo not given)	none
COc1ccccc1NC(=O)c1cnc(Nc2ccccc2OC)c2ccccc12	TEAD-YAP inh 44.9
O=C(NCc1ccccc1)C(=Cc1cccc(O)c1)C(=O)NCc1ccccc1	TEAD-YAP inh 35
Cc1ccccc1OCC(=O)N/N=C/c1ccc(F)cc1	none
O=C(NCC1CCCO1)c1cc2ncc(Br)cn2n1 (stereo not given)	none
O=C(Nc1ccccc1[N+](=O)[O-])C(c1ccccc1)N1CCOCC1 (stereo not given)	none
Cc1csc(NC(=O)CSc2nnc(-c3cccnc3)n2-c2ccccc2C)n1	TEAD-YAP inh 62
CCOC(=O)N1CCN(c2c(NC3CCCC3)c(=O)c2=O)CC1	none
COc1cccc(-c2nc3sc4c(c3c(=O)n2Cc2ccccc2F)CCCC4)c1	TEAD-YAP inh 32
CCN(CC)C(=O)c1c(NC(=O)c2ccco2)sc2c1CCC(C(C)(C)C)C2 (stereo not given)	none
O=C(N/N=C/c1ccc(O)cc1)c1ccccn1	none
Cc1cc2cc3c(N)c(C(=O)Nc4nc(C)c(C)s4)sc3nc2cc1C	FBW7 act 46
CCCCc1nnc(NC(=O)CCCc2ccccc2)s1	none
Cc1ccc(C(=O)/C=C/Nc2ccc(O)cc2C)cc1	TEAD-YAP inh 40
CN(C)c1ccc(/C=C2/SC(=Nc3ccccc3Cl)NC2=O)cc1	TEAD-YAP inh 45
CCCCNCCOc1cc(C)ccc1C	none
COC(=O)c1ccc2nc(-c3cccc(N)c3)cn2c1	TEAD-YAP inh 78
COCCNC(=S)N(C)c1ccc(O)cc1	none
CC#CCN1C(=O)NC(CCc2ccccc2)(C2CCN(C(=O)c3nonc3C)CC2)C1=O (stereo not given)	none
CC(C)(C)C(=O)NCC(=O)NCC(=O)Nc1ccc(F)c(F)c1F	none
CCOCCn1c2c(c3ccccc31)=NC1C=CC=CC1N=2 (stereo not given)	FBW7 act 2.7
NC(=O)c1ccccc1Nc1nc(Nc2ccc(N3CCCC3=O)cc2)ncc1Cl	TEAD-YAP inh 78.2
c1cncc(CNC2CCN(Cc3ccncc3)CC2)c1	none
